Assay results taken from the supplement of paper PMC11732987, “Enantioselective OTUD7B fragment discovery through chemoproteomics screening and high-throughput optimisation” (Communications Chemistry, 2025).

What was measured:
Test in all cases: log2 ratio of Biotin-Ahx-Ub-VS probe labelling (fragment/DMSO); higher = less target engagement (more negative = stronger competition), active = hit call of the paper (q ≤ 0.05, log2 ratio ≤ -1)
Conditions in all cases: compound concentration: 200 uM; treatment time: 3 h
USP42 = target: T1, USP42 (UniProt Q9H9J4)
T1 sequence (whole entry): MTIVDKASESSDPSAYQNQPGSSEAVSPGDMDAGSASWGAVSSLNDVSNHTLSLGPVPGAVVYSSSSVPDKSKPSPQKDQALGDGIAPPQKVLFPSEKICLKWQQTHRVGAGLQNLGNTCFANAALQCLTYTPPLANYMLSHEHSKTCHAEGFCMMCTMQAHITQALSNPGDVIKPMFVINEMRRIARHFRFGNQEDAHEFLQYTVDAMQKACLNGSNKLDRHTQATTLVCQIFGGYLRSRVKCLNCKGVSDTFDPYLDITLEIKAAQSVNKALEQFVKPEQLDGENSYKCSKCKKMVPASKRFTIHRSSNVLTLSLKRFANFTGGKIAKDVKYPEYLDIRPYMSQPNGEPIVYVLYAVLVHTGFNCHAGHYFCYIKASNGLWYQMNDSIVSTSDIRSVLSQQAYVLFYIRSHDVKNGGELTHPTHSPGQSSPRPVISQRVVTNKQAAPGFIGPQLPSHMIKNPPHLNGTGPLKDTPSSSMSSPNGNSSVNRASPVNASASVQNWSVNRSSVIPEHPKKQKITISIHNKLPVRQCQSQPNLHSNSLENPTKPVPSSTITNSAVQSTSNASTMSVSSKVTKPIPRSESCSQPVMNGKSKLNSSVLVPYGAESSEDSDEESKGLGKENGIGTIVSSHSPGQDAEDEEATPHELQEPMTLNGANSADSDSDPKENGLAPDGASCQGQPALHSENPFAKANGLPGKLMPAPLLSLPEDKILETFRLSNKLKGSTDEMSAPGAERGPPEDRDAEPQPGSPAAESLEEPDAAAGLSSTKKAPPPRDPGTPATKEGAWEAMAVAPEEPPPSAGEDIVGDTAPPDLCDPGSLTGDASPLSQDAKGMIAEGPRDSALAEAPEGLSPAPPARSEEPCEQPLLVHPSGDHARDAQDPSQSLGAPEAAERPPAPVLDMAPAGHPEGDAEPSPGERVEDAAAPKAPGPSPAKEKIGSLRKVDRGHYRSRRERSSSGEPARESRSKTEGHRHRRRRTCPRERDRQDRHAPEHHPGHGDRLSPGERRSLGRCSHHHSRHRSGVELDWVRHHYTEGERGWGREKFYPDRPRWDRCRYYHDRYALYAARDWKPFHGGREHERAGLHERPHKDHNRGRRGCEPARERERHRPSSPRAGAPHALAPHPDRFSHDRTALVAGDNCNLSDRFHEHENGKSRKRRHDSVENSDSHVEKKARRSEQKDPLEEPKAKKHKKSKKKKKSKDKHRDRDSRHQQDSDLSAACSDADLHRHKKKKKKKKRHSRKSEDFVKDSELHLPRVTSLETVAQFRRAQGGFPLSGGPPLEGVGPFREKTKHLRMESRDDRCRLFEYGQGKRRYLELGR
How it was run: (§1)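 Global-median-normalised Spectronaut label-free quantities were compared by unpaired t-test, and values are average log2 ratios of fragment over vehicle. Only proteins with ≥2 unique peptides were used. HEK293T lysate (495 µg per sample) was treated in triplicate with fragment at 200 µM or vehicle for 3 h and then with Biotin-Ahx-Ub-VS at 0.5 µM final for 1 h. Labelled DUBs were then NeutrAvidin-enriched, digested with LysC and trypsin, and run by diaPASEF LC-MS/MS.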

USP46 = USP46 (UniProt P62068)
How it was run: as §1

USP47 = target: T2, USP47 (UniProt Q96K76)
T2 sequence (whole entry): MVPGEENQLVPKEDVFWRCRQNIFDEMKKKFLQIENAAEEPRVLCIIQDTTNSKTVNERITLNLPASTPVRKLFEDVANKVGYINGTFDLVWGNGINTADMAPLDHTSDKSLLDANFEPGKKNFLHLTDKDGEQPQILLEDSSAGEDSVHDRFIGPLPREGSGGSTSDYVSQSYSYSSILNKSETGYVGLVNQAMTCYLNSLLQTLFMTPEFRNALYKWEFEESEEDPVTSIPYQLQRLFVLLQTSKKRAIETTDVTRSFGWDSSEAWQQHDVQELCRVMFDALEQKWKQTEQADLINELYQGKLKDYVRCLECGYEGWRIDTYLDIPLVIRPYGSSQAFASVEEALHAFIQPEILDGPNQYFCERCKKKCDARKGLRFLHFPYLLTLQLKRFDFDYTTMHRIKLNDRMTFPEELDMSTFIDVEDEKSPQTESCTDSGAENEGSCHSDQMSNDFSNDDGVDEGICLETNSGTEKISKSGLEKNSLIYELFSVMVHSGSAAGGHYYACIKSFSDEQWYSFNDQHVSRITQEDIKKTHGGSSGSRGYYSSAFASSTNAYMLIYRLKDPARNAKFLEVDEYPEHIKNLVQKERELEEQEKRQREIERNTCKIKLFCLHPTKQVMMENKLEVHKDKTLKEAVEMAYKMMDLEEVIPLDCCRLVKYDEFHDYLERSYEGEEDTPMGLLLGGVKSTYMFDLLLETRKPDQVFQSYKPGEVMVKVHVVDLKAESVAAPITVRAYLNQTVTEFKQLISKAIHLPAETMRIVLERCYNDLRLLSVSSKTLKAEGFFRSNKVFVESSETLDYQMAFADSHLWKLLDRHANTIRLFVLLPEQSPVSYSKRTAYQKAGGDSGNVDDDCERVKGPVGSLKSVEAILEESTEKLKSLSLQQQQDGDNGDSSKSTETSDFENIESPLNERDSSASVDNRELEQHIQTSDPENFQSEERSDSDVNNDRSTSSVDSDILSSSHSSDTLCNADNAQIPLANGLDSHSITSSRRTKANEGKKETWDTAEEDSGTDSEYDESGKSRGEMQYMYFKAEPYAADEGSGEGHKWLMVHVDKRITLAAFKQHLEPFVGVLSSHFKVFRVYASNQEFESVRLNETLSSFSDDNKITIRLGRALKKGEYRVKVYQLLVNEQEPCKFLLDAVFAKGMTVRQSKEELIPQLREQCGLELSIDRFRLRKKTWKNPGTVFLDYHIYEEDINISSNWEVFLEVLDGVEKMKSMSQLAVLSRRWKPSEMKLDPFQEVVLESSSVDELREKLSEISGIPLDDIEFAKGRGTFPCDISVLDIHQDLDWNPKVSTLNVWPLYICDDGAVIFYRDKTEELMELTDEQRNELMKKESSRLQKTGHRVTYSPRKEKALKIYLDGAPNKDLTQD
How it was run: as §1

USP48 = target: T3, USP48 (UniProt Q86UV5)
T3 sequence (whole entry): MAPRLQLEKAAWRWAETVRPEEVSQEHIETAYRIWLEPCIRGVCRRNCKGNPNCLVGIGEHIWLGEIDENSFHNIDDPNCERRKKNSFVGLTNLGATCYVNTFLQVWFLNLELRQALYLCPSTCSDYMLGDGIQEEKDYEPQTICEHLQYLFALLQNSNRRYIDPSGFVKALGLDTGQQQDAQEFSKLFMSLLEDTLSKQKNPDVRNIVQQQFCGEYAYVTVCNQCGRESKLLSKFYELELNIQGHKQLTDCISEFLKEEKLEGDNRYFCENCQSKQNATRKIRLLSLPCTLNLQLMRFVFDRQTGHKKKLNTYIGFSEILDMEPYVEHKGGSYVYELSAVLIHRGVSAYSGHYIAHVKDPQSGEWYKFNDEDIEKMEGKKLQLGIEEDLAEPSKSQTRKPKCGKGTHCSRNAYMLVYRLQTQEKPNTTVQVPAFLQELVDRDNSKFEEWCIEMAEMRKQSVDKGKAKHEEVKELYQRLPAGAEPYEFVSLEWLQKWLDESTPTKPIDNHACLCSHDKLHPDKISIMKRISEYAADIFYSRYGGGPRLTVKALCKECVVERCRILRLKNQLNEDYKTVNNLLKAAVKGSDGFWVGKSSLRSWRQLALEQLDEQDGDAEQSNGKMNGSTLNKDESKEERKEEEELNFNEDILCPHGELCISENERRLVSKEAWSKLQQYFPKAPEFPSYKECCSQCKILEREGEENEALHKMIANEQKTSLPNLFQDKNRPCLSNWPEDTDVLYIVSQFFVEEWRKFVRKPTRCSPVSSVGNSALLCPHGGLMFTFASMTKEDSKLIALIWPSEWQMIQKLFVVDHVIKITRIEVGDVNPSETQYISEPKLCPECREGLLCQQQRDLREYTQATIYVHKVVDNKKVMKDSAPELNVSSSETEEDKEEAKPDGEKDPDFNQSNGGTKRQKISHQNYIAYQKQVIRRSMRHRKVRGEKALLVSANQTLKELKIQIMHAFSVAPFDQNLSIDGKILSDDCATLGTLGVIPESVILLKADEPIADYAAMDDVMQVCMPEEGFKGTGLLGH
How it was run: as §1

USP5 = target: T4, USP5 (UniProt P45974)
T4 sequence (whole entry): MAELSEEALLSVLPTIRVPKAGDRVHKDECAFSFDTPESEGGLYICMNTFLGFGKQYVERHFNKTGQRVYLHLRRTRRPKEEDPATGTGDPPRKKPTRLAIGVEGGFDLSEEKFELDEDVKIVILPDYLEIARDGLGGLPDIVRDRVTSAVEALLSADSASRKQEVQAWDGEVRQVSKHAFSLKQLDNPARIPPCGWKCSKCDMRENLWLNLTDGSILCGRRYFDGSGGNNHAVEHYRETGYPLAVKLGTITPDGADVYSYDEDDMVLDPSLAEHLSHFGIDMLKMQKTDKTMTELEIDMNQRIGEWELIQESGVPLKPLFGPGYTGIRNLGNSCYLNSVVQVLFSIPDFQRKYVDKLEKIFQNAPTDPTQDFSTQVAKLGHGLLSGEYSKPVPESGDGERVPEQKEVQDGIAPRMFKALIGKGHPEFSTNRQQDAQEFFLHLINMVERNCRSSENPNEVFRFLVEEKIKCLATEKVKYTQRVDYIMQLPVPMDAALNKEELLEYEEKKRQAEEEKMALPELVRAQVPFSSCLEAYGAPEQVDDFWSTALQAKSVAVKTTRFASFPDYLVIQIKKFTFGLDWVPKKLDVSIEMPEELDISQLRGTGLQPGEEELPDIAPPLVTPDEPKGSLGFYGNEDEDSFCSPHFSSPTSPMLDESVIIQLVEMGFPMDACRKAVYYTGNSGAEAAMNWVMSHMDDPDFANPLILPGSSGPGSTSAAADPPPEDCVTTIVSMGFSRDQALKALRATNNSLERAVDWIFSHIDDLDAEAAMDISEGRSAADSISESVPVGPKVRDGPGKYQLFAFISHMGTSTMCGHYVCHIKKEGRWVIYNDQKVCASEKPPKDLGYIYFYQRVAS
How it was run: as §1

USP54 = USP54 (UniProt Q70EL1)
How it was run: as §1

USP7 = USP7 (UniProt Q93009)
How it was run: as §1

USP8 = target: T5, USP8 (UniProt P40818)
T5 sequence (whole entry): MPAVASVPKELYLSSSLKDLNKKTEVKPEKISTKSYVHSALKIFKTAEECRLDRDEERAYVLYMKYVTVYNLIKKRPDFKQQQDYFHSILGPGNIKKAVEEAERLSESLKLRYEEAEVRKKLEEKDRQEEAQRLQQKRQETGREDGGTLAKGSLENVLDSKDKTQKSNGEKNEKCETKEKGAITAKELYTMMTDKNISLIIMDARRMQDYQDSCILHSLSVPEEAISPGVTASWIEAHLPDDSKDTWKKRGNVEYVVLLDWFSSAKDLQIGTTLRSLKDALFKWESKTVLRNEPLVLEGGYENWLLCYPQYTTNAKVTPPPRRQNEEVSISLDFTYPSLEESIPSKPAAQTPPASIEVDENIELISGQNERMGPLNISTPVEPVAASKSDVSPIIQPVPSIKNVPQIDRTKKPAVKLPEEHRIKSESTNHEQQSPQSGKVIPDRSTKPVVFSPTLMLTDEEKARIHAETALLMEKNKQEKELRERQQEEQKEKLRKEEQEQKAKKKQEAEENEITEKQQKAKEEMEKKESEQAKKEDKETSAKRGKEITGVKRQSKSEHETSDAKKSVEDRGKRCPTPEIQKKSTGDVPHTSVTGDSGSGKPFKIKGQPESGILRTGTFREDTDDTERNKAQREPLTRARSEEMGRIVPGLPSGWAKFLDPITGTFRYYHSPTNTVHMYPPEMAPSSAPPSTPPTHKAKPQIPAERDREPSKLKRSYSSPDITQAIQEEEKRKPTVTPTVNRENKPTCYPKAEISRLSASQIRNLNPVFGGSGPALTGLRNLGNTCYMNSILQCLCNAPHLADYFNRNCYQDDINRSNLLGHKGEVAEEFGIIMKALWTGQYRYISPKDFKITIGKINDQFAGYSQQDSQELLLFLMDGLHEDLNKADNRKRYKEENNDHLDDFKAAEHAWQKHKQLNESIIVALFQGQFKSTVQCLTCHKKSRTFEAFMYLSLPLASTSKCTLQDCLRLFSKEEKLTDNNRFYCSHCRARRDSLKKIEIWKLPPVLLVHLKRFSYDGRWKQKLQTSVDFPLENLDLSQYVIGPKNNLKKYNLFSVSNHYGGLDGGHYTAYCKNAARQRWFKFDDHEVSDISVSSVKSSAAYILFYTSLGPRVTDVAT
How it was run: as §1

USP9X = USP9X (UniProt Q93008)
How it was run: as §1

UniProt O00487 = target: UniProt O00487
How it was run: as §1

Measured: log2 ratio of Biotin-Ahx-Ub-VS probe labelling

USP9X, sequence (Q93008 whole entry): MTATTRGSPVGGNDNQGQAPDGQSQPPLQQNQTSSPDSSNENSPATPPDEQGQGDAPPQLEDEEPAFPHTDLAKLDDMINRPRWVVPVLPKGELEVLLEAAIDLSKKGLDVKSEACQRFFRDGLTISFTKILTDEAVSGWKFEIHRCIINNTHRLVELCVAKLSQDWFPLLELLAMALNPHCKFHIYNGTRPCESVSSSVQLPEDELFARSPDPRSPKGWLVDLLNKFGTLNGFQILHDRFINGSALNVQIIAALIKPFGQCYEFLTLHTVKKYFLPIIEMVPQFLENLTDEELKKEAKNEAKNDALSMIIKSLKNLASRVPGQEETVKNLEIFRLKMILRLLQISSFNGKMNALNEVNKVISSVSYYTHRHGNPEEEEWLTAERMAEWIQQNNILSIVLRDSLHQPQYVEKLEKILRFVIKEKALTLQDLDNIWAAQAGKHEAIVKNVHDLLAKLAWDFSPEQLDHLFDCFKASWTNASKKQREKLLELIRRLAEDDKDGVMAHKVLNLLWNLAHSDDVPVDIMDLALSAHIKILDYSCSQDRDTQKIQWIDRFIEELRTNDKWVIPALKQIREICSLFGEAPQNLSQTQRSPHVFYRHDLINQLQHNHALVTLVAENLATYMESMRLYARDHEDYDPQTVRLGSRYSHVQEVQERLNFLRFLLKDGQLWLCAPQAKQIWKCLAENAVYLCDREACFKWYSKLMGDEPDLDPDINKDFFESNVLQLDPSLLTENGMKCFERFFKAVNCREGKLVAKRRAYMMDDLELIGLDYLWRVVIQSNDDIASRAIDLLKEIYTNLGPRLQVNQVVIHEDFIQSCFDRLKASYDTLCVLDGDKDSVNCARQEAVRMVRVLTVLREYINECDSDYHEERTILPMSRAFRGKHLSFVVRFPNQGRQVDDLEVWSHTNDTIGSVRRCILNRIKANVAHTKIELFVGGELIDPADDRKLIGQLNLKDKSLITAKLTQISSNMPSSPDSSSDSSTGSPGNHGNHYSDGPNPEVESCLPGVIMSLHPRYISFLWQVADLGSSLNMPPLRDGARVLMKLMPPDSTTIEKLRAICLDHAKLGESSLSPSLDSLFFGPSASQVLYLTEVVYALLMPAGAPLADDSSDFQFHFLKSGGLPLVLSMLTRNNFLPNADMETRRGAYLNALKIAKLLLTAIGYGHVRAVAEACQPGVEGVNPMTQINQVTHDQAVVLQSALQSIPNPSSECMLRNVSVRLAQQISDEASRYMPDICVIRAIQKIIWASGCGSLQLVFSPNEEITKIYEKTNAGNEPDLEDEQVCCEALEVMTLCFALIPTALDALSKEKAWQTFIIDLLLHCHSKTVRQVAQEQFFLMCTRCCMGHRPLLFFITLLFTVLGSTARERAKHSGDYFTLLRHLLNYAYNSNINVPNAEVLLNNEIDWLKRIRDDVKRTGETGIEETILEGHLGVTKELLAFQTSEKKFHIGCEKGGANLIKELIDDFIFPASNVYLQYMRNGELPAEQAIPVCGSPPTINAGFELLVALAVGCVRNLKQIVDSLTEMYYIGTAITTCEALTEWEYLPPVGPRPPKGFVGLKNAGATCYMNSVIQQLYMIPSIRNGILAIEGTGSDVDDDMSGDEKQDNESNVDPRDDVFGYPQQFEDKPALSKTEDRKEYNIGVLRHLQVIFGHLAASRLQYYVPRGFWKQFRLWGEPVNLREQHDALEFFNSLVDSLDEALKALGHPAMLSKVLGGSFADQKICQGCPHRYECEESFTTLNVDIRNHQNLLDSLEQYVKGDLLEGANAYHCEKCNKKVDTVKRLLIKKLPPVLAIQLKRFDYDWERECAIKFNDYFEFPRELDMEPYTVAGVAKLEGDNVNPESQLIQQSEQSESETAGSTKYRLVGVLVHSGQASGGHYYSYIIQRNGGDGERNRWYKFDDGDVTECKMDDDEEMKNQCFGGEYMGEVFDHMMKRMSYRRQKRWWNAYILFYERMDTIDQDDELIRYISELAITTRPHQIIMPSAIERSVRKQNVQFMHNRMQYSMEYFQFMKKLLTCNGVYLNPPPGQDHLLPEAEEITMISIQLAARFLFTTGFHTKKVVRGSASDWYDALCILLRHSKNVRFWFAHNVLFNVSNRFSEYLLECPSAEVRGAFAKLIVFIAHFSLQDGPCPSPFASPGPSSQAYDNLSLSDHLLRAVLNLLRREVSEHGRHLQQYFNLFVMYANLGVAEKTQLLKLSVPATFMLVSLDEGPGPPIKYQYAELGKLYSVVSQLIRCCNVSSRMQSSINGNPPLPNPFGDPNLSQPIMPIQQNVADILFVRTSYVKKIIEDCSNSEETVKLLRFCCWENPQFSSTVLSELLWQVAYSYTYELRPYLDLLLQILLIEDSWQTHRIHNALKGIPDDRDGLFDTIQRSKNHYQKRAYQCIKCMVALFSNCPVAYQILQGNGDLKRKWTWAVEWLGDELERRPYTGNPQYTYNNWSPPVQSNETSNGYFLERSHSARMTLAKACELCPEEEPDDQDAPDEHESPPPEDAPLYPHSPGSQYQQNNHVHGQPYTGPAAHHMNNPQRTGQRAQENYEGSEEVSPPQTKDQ
UniProt O00487, sequence (O00487 whole entry): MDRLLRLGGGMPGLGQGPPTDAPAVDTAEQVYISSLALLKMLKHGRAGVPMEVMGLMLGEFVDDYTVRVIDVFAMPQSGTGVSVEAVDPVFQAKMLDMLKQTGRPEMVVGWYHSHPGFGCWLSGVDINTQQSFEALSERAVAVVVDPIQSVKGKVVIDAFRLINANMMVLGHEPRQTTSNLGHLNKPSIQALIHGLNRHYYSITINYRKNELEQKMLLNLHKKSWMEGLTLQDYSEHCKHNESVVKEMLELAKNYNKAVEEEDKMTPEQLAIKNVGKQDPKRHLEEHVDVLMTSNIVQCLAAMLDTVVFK
USP54, sequence (Q70EL1 whole entry): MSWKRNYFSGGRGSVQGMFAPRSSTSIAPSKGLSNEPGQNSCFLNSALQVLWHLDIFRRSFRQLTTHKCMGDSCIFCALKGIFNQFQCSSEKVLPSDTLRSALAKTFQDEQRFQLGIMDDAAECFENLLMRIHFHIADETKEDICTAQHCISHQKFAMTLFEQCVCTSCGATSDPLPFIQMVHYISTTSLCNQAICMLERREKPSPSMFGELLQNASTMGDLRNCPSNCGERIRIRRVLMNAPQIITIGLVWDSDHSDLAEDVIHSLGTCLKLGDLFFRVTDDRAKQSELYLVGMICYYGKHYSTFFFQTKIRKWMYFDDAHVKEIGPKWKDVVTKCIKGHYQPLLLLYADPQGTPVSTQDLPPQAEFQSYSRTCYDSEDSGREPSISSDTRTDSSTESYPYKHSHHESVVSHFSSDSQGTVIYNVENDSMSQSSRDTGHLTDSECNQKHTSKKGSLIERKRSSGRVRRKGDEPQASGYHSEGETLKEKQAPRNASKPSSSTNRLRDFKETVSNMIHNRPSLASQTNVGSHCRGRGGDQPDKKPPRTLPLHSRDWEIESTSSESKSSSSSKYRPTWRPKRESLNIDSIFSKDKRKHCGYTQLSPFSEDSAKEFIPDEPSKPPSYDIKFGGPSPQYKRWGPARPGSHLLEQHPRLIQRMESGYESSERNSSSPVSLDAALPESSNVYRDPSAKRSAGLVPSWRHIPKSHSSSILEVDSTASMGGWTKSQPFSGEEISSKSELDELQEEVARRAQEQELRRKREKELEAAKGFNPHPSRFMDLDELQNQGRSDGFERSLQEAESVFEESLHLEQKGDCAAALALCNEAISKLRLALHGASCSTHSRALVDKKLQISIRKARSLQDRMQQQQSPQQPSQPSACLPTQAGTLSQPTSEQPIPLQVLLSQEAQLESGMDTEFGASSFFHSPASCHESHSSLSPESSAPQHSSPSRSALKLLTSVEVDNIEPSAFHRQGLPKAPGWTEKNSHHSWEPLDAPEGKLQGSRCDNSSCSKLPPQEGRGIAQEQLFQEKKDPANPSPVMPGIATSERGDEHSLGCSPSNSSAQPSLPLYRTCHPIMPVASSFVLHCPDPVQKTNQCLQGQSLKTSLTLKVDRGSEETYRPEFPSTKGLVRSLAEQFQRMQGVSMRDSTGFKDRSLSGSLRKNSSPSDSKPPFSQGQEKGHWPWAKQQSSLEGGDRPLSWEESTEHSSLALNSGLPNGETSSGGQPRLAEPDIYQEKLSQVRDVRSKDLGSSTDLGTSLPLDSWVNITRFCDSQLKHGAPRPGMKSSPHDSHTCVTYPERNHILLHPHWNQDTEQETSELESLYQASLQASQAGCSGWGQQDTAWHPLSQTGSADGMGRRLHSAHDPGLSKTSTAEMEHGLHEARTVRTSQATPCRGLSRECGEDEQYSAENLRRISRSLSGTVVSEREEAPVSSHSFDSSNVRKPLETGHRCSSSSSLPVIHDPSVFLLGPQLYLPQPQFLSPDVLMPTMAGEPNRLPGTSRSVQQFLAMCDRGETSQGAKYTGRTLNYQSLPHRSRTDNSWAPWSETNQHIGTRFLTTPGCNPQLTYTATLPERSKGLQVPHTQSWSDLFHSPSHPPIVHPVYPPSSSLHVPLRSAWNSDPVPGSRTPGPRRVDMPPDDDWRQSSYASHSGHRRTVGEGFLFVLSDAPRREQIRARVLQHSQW
USP46, sequence (P62068 whole entry): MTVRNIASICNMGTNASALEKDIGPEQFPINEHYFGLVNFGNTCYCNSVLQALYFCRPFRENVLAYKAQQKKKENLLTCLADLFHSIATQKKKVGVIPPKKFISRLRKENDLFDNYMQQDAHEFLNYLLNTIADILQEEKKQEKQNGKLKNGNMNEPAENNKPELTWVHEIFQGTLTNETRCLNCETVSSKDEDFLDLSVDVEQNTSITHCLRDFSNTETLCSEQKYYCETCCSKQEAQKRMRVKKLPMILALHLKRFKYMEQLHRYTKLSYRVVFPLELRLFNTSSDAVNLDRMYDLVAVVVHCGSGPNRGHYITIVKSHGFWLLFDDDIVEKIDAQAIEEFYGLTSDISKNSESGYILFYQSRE

Cl.O=C(CCl)N[C@H]1C[C@@H](n2cccn2)C1
inactive: USP42 0.0882 | USP46 -0.00232 | USP47 0.175 | USP48 0.0582 | USP5 -0.126 | USP54 -0.186 | USP7 -0.218 | USP8 0.27 | USP9X -0.0582 | UniProt O00487 0.0109
